The list is not random: actives were taken first. Their share in the collection is about 4.6%.
D1 agonist = activates the human D1 dopamine receptor. activation, % at 2 µM. HEK293 T-REx D1 cells, calcium flux, agonist mode. actives 1% (n = 360,000); also: 0% is about no effect
Target sequence (P21728 whole entry, looked up): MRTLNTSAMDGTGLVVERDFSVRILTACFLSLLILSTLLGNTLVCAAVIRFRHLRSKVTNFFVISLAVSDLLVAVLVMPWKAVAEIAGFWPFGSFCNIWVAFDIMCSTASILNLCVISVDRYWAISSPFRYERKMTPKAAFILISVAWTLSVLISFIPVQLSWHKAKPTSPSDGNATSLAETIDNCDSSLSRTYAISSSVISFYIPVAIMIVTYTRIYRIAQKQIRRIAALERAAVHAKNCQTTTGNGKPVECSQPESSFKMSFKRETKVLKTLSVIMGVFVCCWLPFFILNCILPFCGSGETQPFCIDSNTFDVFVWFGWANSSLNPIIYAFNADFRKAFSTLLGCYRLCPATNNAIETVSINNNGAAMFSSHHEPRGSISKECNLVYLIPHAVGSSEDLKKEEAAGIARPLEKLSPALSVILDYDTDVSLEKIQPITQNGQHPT
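Tetracycline-induced HEK293 TREx D1 cells, force-coupled to calcium signalling, were dye-loaded with a no-wash calcium kit. Compound was pin-added after a 10 s baseline. Fluorescence was read kinetically at 1 cycle/s for 180 s, with calcium rises flagged as agonism.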
D1 potentiator = human D1 dopamine receptor positive modulation; HEK293 TREx D1 cells, calcium flux, dopamine EC20 potentiation; potentiation, % at 10 µM; actives 0.036% (n = 360,000); AID 504651; in the data active = potentiation above about 30%; also: 0% is about no effect
TRHR agonist = agonists of human TRH receptor. P34981. actives 0.18% (n = 360,000). activation, % at 2 µM. TRHR cells, calcium flux fluo-8, FDSS agonist mode. AID 493084; also: 0% is about no effect
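Read-out: compound-evoked intracellular calcium rise in TRHR cells, fluo-8 dye, kinetic FDSS fluorescence at 1 s/cycle following a 10-cycle baseline. Cells cultured overnight before dye loading (30 min–1.5 h, RT).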
TRHR enhancer = TRH receptor (human) allosteric enhancement; P34981; actives 0.66% (n = 360,000); TRHR cells, fluo-8 calcium fluorescence, EC20 TRH enhancement; enhancement, % at 2 µM; in the data active = enhancement above about 30%; also: 0% is about no effect
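Enhancer read-out: after compound pinning and an initial kinetic agonist-mode read, an EC20 of TRH (10 nM final) was injected and fluo-8 calcium signal (Ex 480/Em 530) followed at 1 s/cycle for 100 cycles in TRHR-expressing cells.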
D1 antag = human D1 dopamine receptor antagonism; P21728; HEK293 TREx D1 cells, calcium flux, dopamine EC80; hits give low values; activity change, negative = inhibition, % at 10 µM; actives 3.2% (n = 360,000); AID 504652; in the data active = activity change below about -30%; also: % is scaled to controls: 0 for no effect and ±100 for the full control effect
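Kinetic fluorescence of a calcium dye serves as the read-out. D1-expressing Hek293 Trex cells, induced overnight at 30 C, are exposed to compound for 180 s before an EC80 dopamine addition, then read 180 s further.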
* marks the source's active call; other numbers are inactive results; . = not tested or not shown. Rule as the data show it, unless noted: active = activation above about 30%; inactive = the rest.

SMILES	D1 agonist	D1 potentiator	TRHR agonist	TRHR enhancer	D1 antag
CCOC(=O)c1ccc(N2C(=O)c3n[nH]c(C)c3C2c2ccc(OC)c(OC)c2)cc1 (stereo unspecified)	1.3	-7.7	-0.2	3.3	-36.7*
Cc1nnc(NC(=O)c2ccc3ccccc3n2)s1	1.5	7.2	-1.2	0.2	5.5
O=S(=O)(Nc1ccc(-c2ccc(N3CCCC3)nn2)cc1)c1cc(F)ccc1F	-0.6	-0.2	-0.1	5.1	-6.2
c1coc(CNc2ncnc3[nH]ncc23)c1	6.0	-4.3	1.8	7.5	-40.7*
O=C(Nc1ccc(S(=O)(=O)N2CCN(Cc3ccccc3)CC2)cc1)c1cnccn1	12.7	-2.6	0.4	-9.0	-36.2*
Cc1nc2ccccc2c(N)c1C(=O)/C=C/c1ccccc1	24.7	-5.6	0.9	-6.7	-31.5*
CCCCN(C(=S)NC(=O)c1ccccc1)c1c(N)n(Cc2ccccc2)c(=O)[nH]c1=O	0.8	-2.4	0.1	3.1	-2.2
CCN1/C(=C/C=C/c2oc3ccc(-c4ccccc4)cc3[n+]2CC)Oc2ccc(-c3ccccc3)cc21	547.2*	-8.2	316.8*	-24.2	-84.2*
COC(=O)c1ccc(NC(=O)COC(=O)CCC2CCCC2)cc1	13.5	.	-0.1	-3.4	-41.1*
O=C(CSc1nnc(Cc2ccccc2)n1-c1ccccc1)NNC(=O)Cc1ccccc1	3.2	3.4	0.1	31.4*	3.2
O=[N+]([O-])c1ccc(-c2nc(-c3cccs3)c(-c3cccs3)[nH]2)cc1	37.8*	-1.8	-0.5	2.7	-10.5
CCCCNC(=O)C1CCC(Cn2c(=O)c3sccc3n(Cc3ccccc3)c2=O)CC1 (stereo unspecified)	-1.1	-1.2	0.5	11.4	7.8
COc1ccccc1NC(=O)C1CCCN(c2ncnc3c2nc2n3CCCCC2)C1 (stereo unspecified)	1.2	2.6	-1.1	0.7	-15.0
Cc1cccc(CC(C)NC(=O)c2cc(COc3ccc(C)c(C)c3)on2)n1 (stereo unspecified)	1.7	1.9	-0.6	8.4	-24.1
COc1ccc(NC(=O)COC(=O)CNS(=O)(=O)/C=C/c2ccccc2)cc1OC	1.3	-4.5	0.0	-11.5	-2.6
Cc1cc(=O)n2nc(N3CCCC(C(=O)NCCc4ccc(Cl)cc4)C3)sc2n1 (stereo unspecified)	0.1	0.2	-0.7	-1.6	-35.4*
COc1ccc(N/C(=N/c2nc(C)cc(C)n2)NC(=O)c2ccccc2)cc1	0.0	-13.9	0.4	-5.1	-59.4*
CC(=O)Nc1ccc(C(=O)Nc2ccc3c(c2)OCCO3)cc1	1.7	4.0	-1.3	0.2	4.0
CC(=O)c1ccc(N2CCN(C(=O)COc3ccc(F)cc3)CC2)c(F)c1	9.7	-1.6	-0.3	-2.8	-17.5
Cn1cc(Br)c(C(=O)NNC(=O)c2ccccc2)n1	2.5	-7.4	-0.1	32.5*	6.5
COc1ccc(/C=C2\C(=O)NC(=S)N2C(=O)c2ccc(F)cc2)cc1	111.8*	-6.2	24.1	-0.7	10.5
COc1ccccc1N=CC=C1OC(C)(C)C(C)(C)O1	3.0	-2.4	-5.0	-4.2	0.1
O=C(CCc1ccccc1)NCc1nc2cccnc2n1Cc1ccc(F)cc1	0.0	-2.1	-0.1	-3.1	-4.0
COc1cc(NC(=O)c2ccc(-c3nc(COc4ccccc4)c(C)o3)cc2)cc(OC)c1	8.3	-2.5	1.6	4.5	-13.5
COc1ccc(-c2[nH]ncc2C(=O)NCc2ccc(F)cc2)cc1	-0.3	-5.1	-0.3	-1.9	-1.2
SMILES	D1 agonist	D1 potentiator	TRHR agonist	TRHR enhancer	D1 antag
Cc1ccc(NC(=S)NC(=O)C2CC2)cc1Cl	1.1	-5.2	-1.3	2.4	-72.6*
Cc1ccc(CCNC(=O)C2CC(c3ccc(C(F)(F)F)cc3)=NO2)cc1 (stereo unspecified)	8.3	-3.0	-0.1	0.1	-2.7
CN(Cc1ccccc1)S(=O)(=O)c1ccc(NC(=O)c2cc(=O)c3ccccc3o2)cc1	3.4	-0.8	-0.1	6.0	-6.0
O=C(Nc1cccc(NC(=O)c2cccc([N+](=O)[O-])c2)n1)c1cccc([N+](=O)[O-])c1	4.2	-8.7	0.1	-7.2	-33.7*
COc1ccc(C(=O)OCC(=O)NCC2CCCCC2)c(OC)c1	1.0	-0.7	-0.6	-9.8	1.9
O=C(C1CCCO1)N1N=C(c2ccc(Br)cc2)CC1c1ccco1 (stereo unspecified)	1.8	-4.2	-1.2	4.5	-71.4*
